A selection: hits, their analogues and other compounds. The true share with any hit is near 27%.
CYP2C9 inhib: inhibitors of human CYP2C9; AID 777; P11712; CYP2C9 Supersomes, luciferin-H conversion, luminescence; inhibition, % at 5 µM; 96,000 tested, 20% active;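 active = blocking of liver enzyme CYP2C9 beyond about 50% at 5 µM, limit read from the data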
Target sequence (P11712 whole entry, looked up): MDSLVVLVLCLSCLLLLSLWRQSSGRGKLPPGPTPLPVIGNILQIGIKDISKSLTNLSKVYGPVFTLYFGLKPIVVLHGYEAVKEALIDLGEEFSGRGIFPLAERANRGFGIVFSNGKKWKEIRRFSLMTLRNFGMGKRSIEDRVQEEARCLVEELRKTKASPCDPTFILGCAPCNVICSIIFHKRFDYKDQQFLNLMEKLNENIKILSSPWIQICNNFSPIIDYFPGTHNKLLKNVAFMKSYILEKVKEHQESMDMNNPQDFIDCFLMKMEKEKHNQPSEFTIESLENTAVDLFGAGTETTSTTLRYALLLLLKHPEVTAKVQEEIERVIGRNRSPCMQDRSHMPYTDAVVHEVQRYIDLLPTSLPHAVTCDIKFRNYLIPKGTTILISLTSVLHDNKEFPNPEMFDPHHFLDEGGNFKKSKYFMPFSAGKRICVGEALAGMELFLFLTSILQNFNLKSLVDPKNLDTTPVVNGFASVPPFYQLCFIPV
CYP2C9 activ: CYP2C9 (human) activation; P11712; activation factor at 5 µM; 96,000 tested, 1.4% active; AID 1024; recombinant CYP2C9, luciferin-H conversion, luminescence; stronger effect = higher value; factor 1 = untreated enzyme, 0 = blocked;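 active = activation factor of 2 or more for CYP2C9 at a 5 µM dose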;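 also: 0 = sulfaphenazole-blocked wells and 1 = vehicle-only wells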
sEH inhibitor: soluble epoxide hydrolase (human) inhibition | P34913 | recombinant human sEH enzymatic activity assay | inhibition, % at 2 µM | 91,000 tested, 0.34% active; in the data active = inhibition above about 80%
sEH activator: soluble epoxide hydrolase (human) activation; 91,000 tested, 0.04% active; activation, % at 2 µM; P34913; purified human sEH enzymatic activity, activator screen; in the data active = activation above about 37%
CYP2C19 activ: increases human CYP2C19 enzyme activity. activation factor at 5 µM. 96,000 tested, under 10 active. recombinant CYP2C19, luciferin-H EGE luminescence; stronger effect = higher value; 0 = fully inhibited enzyme, 1 = untreated enzyme. AID 1025;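 active = activation factor of at least 2 at 5 µM in the primary screen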;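 also: 0 = wells with 2.5 mM tranylcypromine and 1 = vehicle-only wells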
CYP2C19 inh: human CYP2C19 inhibition | P33261 | inhibition, % at 5 µM | 96,000 tested, 21% active | AID 778 | CYP2C19 Supersomes, luciferin-H EGE luminescence, 30 min;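 active = CYP2C19 inhibition above a set limit at 5 µM in the primary screen, cut at about 50% in these data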;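 also: plate controls were negative control wells for no effect and 2.5 mM tranylcypromine positive control for full effect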
An asterisk follows results filed as active; · = no result shown.

SMILES	CYP2C9 inhib	CYP2C9 activ	sEH inhibitor	sEH activator	CYP2C19 activ	CYP2C19 inh
Cc1cc(Nc2nc3ccccc3[nH]c2=O)n(-c2ccccc2)n1	64*	0.4	·	·	0.9	14
COc1ccccc1Cn1c(-c2ccccc2OC)nc2ccccc21	-6	1.1	-10	8	1.3	-29
CCN(Cc1ccncc1)C(=O)c1cccs1	36	0.6	-2	2	0.5	49
CC1(C)Cc2c(sc3c2c(=N)n(Cc2ccco2)c(=O)n3Cc2ccc(F)cc2)CO1	24	0.8	·	·	0.9	10
CCc1ccc(C(=O)COC(=O)c2cccc(N3C(=O)c4c(C)nc5ccccc5c4C3=O)c2)cc1	36	0.6	7	-8	1	-5
Cn1c(=O)c(=O)n(C)c2cc(S(=O)(=O)N3CCN(Cc4ccccc4)CC3)ccc21	51*	0.5	·	·	1	-2
CN(C)C(CNS(=O)(=O)c1ccc(F)cc1)c1cccnc1 (stereo unspecified)	3	1	4	-2	0.8	24
Cc1ccc(S(=O)(=O)N2CCC(C(=O)NNS(=O)(=O)c3ccc(Cl)cc3)CC2)cc1	-28	1.3	-2	4	0.9	8
COc1ccc(-c2nc3ccccc3s2)cc1O	72*	0.3	-12	12	0.6	41
Cc1ccc(C)c(N=C2CCCN2Cc2ccccc2)c1C#N	·	·	-1	5	·	·
CCOc1ccc(C2c3c(oc4cc(C)c(C)cc4c3=O)C(=O)N2CCCN(C)C)cc1OC (stereo unspecified)	56*	0.4	8	-9	0.9	11
CSc1cc(C)nc(NC(C)=O)n1	-1	1	-3	4	1	-2
O=C(CN1C(=O)C2C3C=CC(C3)C2C1=O)Nc1nc(SCc2ccc(Cl)cc2)n[nH]1 (stereo unspecified)	32	0.7	-15	13	0.4	60*
COCCn1nnnc1C(c1ccccn1)N1CCN(c2cc(C)ccc2C)CC1 (stereo unspecified)	70*	0.3	-6	6	0.2	83*
CCCCOC(=O)Nc1ccc(N2CCCCC2)cc1	52*	0.5	11	-8	0.3	70*
CC(C)NC(=O)c1onc(CSc2cccc(F)c2)c1C(=O)O	35	0.7	-2	8	1	-1
Cc1ccnc(NC(=O)CCC(=O)N(CC(=O)NC2CCCCC2)Cc2ccc3c(c2)OCO3)c1	76*	0.2	·	·	0.4	56*
COc1cccc(-n2c(SCC(=O)NCCc3ccccc3)nnc2-c2ccoc2C)c1	88*	0.1	·	·	0	98*
CCCc1cc(C(=O)NC2CCCCC2)no1	-29	1.3	·	·	0.6	40
Cc1cc(O)c(-c2n[nH]c3c2C(c2cccc(O)c2)N(Cc2cccnc2)C3=O)cc1Cl (stereo unspecified)	67*	0.3	6	-3	0.8	25
O=C(CCCOc1ccccc1)Nc1ccc(Br)cc1	·	·	76	-77	·	·
Cc1cc(C)c(NC(=O)Cn2c(=O)n(Cc3ccco3)c(=O)c3ccccc32)c(C)c1	16	0.8	·	·	0.8	19
O=C(NCc1ccco1)c1nnc(Cc2ccc(Cl)cc2)o1	-31	1.3	-3	4	0.8	23
NCCN=C1NS(=O)(=O)c2ccccc21	·	·	-4	10	·	·
Cc1nc2sc(C(c3cccs3)N3CCN(c4ccccc4)CC3)c(O)n2n1 (stereo unspecified)	5	0.9	·	·	0.9	9
SMILES	CYP2C9 inhib	CYP2C9 activ	sEH inhibitor	sEH activator	CYP2C19 activ	CYP2C19 inh
CCOc1ccc(C(=S)N2CCCC2)cc1	21	0.8	7	-8	0.1	89*
CCOCCn1c(C(C)O)nc2ccccc21 (stereo unspecified)	·	·	-4	7	·	·
Cc1ccc2oc(=O)c3cnn(CC(=O)N4CCN(c5ccccc5)CC4)c3c2c1	6	0.9	-20	17	0.9	5
Cc1ccc(C)c(S(=O)(=O)N2C(=S)NC(=O)C2CC(C)C)c1 (stereo unspecified)	80*	0.2	-4	6	0.5	48
CSCCOC(=O)C1=C(C)Nc2ccc(C)cc2S1	61*	0.4	-5	6	0.5	50
Cc1nc2ccc(S(=O)(=O)N(C)CC(=O)N3CCc4ccccc4C3)cc2s1	45	0.6	9	-10	0.6	39
CCCCc1ccc(-c2nc(-c3ccncc3)no2)cc1	67*	0.3	·	·	0.2	84*
COc1ccc(CCn2c(N3CCOCC3)nc3c2c(=O)[nH]c(=O)n3C)cc1	30	0.7	5	-3	0.9	6
O=C(NCCCNC(=O)c1cccs1)c1cccs1	42	0.6	·	·	0.7	27
Cc1nn(-c2ccccc2)c(C)c1C(=O)OC/C(O)=C(\C#N)c1nc2ccccc2[nH]1	64*	0.4	-8	7	0.4	62*
Cn1c(SCC(=O)n2c3c(c4ccccc42)CCCC3)nnc1-c1ccccc1	-100	2*	-18	16	0.3	69*
CC1(C)CC(=O)c2c(O)cc(OCc3ccc(Br)cc3)cc2O1	85*	0.2	-12	15	0.4	61*
Cc1cc(C)cc(N(CC(=O)NCCSc2ccccn2)S(=O)(=O)c2ccccc2)c1	64*	0.4	1	-3	0.5	49
COc1ccc(C(=O)N2CCOCC2)cc1Br	-131	2.3*	8	-10	0.9	8
CCOc1ccc(N2CC(C(=O)Nc3ccccc3N3CCOCC3)CC2=O)cc1 (stereo unspecified)	85*	0.2	4	-5	0.6	41
CCCc1c(C)c2c(C)[nH]nc2oc1=O	-75	1.8	19	-18	0.4	62*
CCC(=O)N1CCN(c2ccccc2NC(=O)COc2cccc(C)c2)CC1	58*	0.4	5	-5	0.6	40
CC(=O)Nc1ccc(S(=O)(=O)Nc2nc3ccccc3nc2N2CCCCCC2)cc1	70*	0.3	·	·	0.8	23
CCOCCn1c(CCCO)nc2ccccc21	-7	1.1	7	-6	1	0
CCn1c(COc2cccc(C)c2)nnc1SCC(=O)CC(=O)Nc1ccccc1OC	-213	3.1*	-1	2	0.6	36
CCCCOc1ccc(-c2nc(-c3cccnc3)no2)cc1	14	0.9	·	·	0.8	16
COc1ccc(NC(=O)CN2CCN(CC(=O)Nc3ccc4c(c3)OCO4)CC2)cc1	18	0.8	·	·	0.8	18
CCc1nc2ccccc2n1CC(=O)N1CCN(S(=O)(=O)c2cccc(C(F)(F)F)c2)CC1	2	1	-10	12	1	-3
Cc1ccccc1CN1CCN(S(C)(=O)=O)CC1	·	·	2	-1	·	·
O=S(=O)(Nc1ccc(C(F)(F)F)cc1)c1cnc[nH]1	100*	0	·	·	0	99*

Compound activity deposited in PubChem BioAssay by several laboratories.
